15 sequences from article PMC3218832 can be followed below.

Test in all cases: protein binding microarray; high values mean tight binding
What all share (settings): dsDNA, one strand shown

Assay [1] deals with RELARELA (p65 homodimer) (Homo sapiens, UniProt Q04206 1-307).
The target of assay [2] is p50p50 homodimer (Homo sapiens, UniProt P19838 7-356).
The target in assay [3] is T1, p52p52 homodimer (Homo sapiens, UniProt Q00653 4-332).
T1 sequence: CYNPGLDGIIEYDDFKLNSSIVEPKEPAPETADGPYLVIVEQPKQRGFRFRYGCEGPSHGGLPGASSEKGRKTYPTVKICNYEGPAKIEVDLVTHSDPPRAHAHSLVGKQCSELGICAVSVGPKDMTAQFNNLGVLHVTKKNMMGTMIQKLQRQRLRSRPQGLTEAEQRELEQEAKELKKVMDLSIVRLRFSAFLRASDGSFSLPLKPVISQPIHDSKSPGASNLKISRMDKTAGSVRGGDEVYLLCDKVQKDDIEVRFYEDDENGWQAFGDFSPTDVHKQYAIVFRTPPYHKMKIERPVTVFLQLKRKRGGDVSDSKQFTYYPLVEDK

For assay [4], the target named is RELA (p65) subunit of heterodimer;p50 subunit (Homo sapiens;Homo sapiens, UniProt Q04206;P19838 1-307;7-356).
For assay [5], the target named is RELA (p65) subunit of heterodimer;p52 subunit (Homo sapiens;Homo sapiens, UniProt Q04206;Q00653 1-307;4-332).
For assay [6], the target named is RELB subunit;p50 subunit (Homo sapiens;Homo sapiens, UniProt Q01201;P19838 120-401;7-356).
The target in assay [7] is T2, RELB subunit;p52 subunit (Homo sapiens;Homo sapiens, UniProt Q01201;Q00653 120-401;4-332).
T2 sequence 1: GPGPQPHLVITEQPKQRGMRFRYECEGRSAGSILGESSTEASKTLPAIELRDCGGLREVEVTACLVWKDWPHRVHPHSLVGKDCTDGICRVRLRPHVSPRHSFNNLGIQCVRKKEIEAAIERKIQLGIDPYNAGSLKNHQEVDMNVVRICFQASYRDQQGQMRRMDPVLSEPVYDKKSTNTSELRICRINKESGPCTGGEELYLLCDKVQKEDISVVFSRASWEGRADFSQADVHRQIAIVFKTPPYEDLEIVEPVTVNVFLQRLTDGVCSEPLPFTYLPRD
T2 sequence 2: T1 sequence

Assay [8] deals with C-Rel subunit;p50 subunit (Homo sapiens;Homo sapiens, UniProt Q04864;P19838 1-285;7-356).
In assay [9] the target is T3, C-Rel subunit;p52 subunit (Homo sapiens;Homo sapiens, UniProt Q04864;Q00653 1-285;4-332).
T3 sequence 1: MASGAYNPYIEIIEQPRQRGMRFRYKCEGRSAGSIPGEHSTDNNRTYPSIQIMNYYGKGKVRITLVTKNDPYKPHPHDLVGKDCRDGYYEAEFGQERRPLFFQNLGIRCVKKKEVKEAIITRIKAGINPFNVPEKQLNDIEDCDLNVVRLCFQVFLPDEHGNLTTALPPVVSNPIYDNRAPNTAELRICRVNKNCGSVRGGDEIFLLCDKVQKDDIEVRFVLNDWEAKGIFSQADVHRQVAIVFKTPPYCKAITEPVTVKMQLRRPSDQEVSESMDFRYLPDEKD
T3 sequence 2: T1 sequence

RELA (p65) subunit of heterodimer;p50 subunit, sequence (Q04206 1-307, chain 1 of 2): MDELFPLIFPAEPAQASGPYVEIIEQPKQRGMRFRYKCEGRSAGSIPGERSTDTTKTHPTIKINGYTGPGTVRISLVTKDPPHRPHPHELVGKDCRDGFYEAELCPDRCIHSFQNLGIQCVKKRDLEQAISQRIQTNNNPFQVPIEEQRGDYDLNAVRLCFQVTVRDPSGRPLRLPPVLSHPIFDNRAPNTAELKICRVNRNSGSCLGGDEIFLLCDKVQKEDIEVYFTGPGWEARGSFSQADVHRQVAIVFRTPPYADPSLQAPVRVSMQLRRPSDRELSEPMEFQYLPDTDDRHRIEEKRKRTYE
RELA (p65) subunit of heterodimer;p50 subunit, sequence (P19838 7-356, chain 2 of 2): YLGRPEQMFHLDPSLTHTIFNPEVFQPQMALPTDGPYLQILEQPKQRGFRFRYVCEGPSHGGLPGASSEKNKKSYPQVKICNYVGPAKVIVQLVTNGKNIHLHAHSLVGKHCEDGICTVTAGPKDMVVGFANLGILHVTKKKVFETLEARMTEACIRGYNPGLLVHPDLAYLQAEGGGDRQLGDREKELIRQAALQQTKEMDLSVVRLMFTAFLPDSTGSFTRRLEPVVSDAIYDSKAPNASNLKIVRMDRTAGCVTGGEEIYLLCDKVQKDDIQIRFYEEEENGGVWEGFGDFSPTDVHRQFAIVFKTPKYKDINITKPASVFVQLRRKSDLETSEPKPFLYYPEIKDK
RELARELA (p65 homodimer), sequence (Q04206 1-307): as the sequence (Q04206 1-307, chain 1 of 2) above
p50p50 homodimer, sequence (P19838 7-356): as the sequence (P19838 7-356, chain 2 of 2) above

For the sequence CGAGAATCCCT, the binding signal in assay [1] was -0.154 z-score; in [2], 0.393 z-score; in assay [3], 0.327 z-score; in assay [4], 0.25 z-score; in [5], 0.284 z-score; in [6], 0.305 z-score. The binding signal amounted to 0.573 z-score in assay [7], 0.277 z-score in assay [8] and 0.32 z-score in assay [9].
As for AGAGAACTCCT, the binding signal in assay [1] is -0.542 z-score; in [2] it was -1.29 z-score; in assay [3] it was -0.694 z-score; in assay [4] it was -0.888 z-score; in [5] it was -1.06 z-score; in [6], -1.05 z-score. Moreover, the results for the binding signal in [7], in [8] and in [9] were -0.943 z-score, -1.01 z-score and -0.762 z-score, respectively.
Regarding GAAGTTATCCC, the binding signal in assay [1] was -0.0836 z-score; in assay [2], -0.295 z-score; in assay [3], -0.152 z-score; in [4] it was -0.31 z-score; in assay [5], -0.235 z-score; in assay [6], -0.113 z-score. The results for the binding signal in [7], in assay [8] and in assay [9] were -0.152 z-score, -0.126 z-score and -0.251 z-score, respectively.
With AAAAGGGCCCT, the binding signal in assay [1] was -0.729 z-score; in [2], -0.423 z-score; in assay [3], -0.373 z-score; in assay [4] it was -0.762 z-score; in assay [5], -0.52 z-score; in [6] it was -0.464 z-score. Moreover, the figures for the binding signal in assay [7], in assay [8] and in assay [9] were -0.386 z-score, -1.07 z-score and -0.406 z-score, respectively.
Regarding CGAATGTCCCC, the binding signal in assay [1] is 0.531 z-score; in assay [2], 1.1 z-score; in [3], 0.861 z-score; in assay [4], 1.09 z-score; in assay [5] it was 1.07 z-score; in assay [6] it was 1.07 z-score. Further, the results for the binding signal in [7], in [8] and in assay [9] were 1.17 z-score, 1.01 z-score and 0.868 z-score, respectively.
Consider GGGTTCGTCCC, for which the binding signal in assay [1] was 0.22 z-score; in [2], 0.238 z-score; in [3] it was 1.59 z-score; in [4] it was 0.186 z-score; in assay [5], 1.09 z-score; in [6], 0.251 z-score. Besides, the figures for the binding signal in [7], in assay [8] and in assay [9] were 0.438 z-score, 0.489 z-score and 0.747 z-score, respectively.
In the case of CGGGGAATCCC, the binding signal in [1] turned out to be 3.57 z-score; in [2], 1.22 z-score; in assay [3], 3.13 z-score; in [4] it was 2.36 z-score; in [5] it was 2.81 z-score; in [6], 2.64 z-score. For the same sequence, the binding signal in assay [7] was found to be 2.75 z-score; in assay [8], 2.51 z-score; in assay [9], 3.54 z-score.
Regarding AGGTTTATCCT, the binding signal in assay [1] was -0.465 z-score; in assay [2], -0.953 z-score; in assay [3], -0.558 z-score; in assay [4], -1.01 z-score; in [5], -0.905 z-score; in [6], -0.943 z-score. For the same sequence, the binding signal in [7] was -0.798 z-score; in assay [8], -1.17 z-score; in [9], -0.61 z-score.
As to CGAAATCCCCC, the binding signal in [1] was 1.7 z-score; in assay [2], 1.64 z-score; in [3] it was 2.27 z-score; in [4], 2.33 z-score; in assay [5], 2.13 z-score; in assay [6], 2.58 z-score. The binding signal amounted to 2.42 z-score in assay [7], 1.83 z-score in assay [8] and 2.36 z-score in [9].
For AAGTGCTCCCT, the binding signal was -0.204 z-score in assay [1]; -0.136 z-score in [2]; -0.291 z-score in assay [3]; -0.382 z-score in assay [4]; -0.51 z-score in [5]; -0.322 z-score in assay [6]. Further, the binding signal in assay [7] was -0.434 z-score; in assay [8] it was -0.836 z-score; in assay [9], -0.646 z-score.
Regarding GGGTAAGTCCT, the binding signal in assay [1] came out at 1.28 z-score; in [2], 0.161 z-score; in assay [3], 1.41 z-score; in [4] it was 0.335 z-score; in assay [5], 0.851 z-score; in assay [6], 0.207 z-score. Also, the binding signal was found to be 0.217 z-score in assay [7], 0.357 z-score in assay [8] and 0.997 z-score in [9].
On to CAGAGTGTCCC, for which the binding signal in assay [1] is 0.916 z-score; in [2], 0.0211 z-score; in assay [3], 0.161 z-score; in assay [4], 0.185 z-score; in [5] it was 0.144 z-score; in assay [6] it was 0.304 z-score. Besides, the values for the binding signal in [7], in assay [8] and in [9] were 0.434 z-score, 0.274 z-score and 0.221 z-score, respectively.
As to AAGAATCCCCC, the binding signal in [1] was found to be 1.26 z-score; in [2] it was 1.57 z-score; in [3], 2.41 z-score; in [4], 2.44 z-score; in assay [5] it was 2.16 z-score; in assay [6] it was 2.64 z-score. Also, the binding signal was 2.41 z-score in assay [7], 1.79 z-score in assay [8] and 1.99 z-score in assay [9].
As for GGGGAGGTCCT, the binding signal in assay [1] came out at 0.546 z-score; in [2], 0.328 z-score; in assay [3], 1.26 z-score; in assay [4], 0.275 z-score; in assay [5], 0.847 z-score; in assay [6], 0.375 z-score. The binding signal in assay [7] was 0.376 z-score; in assay [8], 0.314 z-score; in assay [9], 0.559 z-score.
On to CGATAATTCCC, for which the binding signal in assay [1] is 2.04 z-score; in [2], 0.948 z-score; in assay [3] it was 0.738 z-score; in assay [4], 1.43 z-score; in assay [5] it was 0.974 z-score; in assay [6] it was 0.871 z-score. The results for the binding signal in assay [7], in assay [8] and in assay [9] were 0.87 z-score, 1.51 z-score and 1.12 z-score, respectively.
